# Assay outcomes deposited in PubChem BioAssay by National Center for Advancing Translational Sciences (NCATS).
# IMPase cell inh – qHTS Assay for Identifying the Cell-Membrane Permeable IMPase Inhibitors; CHO-M1 cells, IP1 accumulation, HTRF TR-FRET ratio; Inositol monophosphatase 1 (Rattus norvegicus), P97697; inhibition (IP1 accumulation), % at 46.1 µM; 120,000 tested, under 10 active; active = well fitted curve in the direction sought with a large enough effect in the signal ratio, not every such curve was filed as active; inconclusive = small, poorly fitted or top-dose-only effect, or a change in a side signal; inactive = no such curve, though single readings can be large or run the other way; the % refers to the signal ratio;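 note: cells stimulated with carbachol in lithium chloride buffer; plate controls were DMSO basal wells for no effect and reference inhibitor wells for full effect; higher means more IMPase inhibition seen as more IP1 and lower FRET ratio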
# Target sequence (P97697 whole entry, looked up): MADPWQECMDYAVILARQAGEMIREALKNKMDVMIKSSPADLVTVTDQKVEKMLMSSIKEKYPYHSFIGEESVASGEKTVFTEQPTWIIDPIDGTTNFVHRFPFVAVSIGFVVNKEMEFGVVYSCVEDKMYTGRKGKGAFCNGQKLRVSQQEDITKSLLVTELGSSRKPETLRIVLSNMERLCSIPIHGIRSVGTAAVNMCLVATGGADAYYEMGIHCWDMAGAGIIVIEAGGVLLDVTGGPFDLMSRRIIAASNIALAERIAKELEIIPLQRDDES
#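 Elevated IP1 in lysates lowers TR-FRET signal (665/620 ratio and 620 channel reported). Cells were CHO-M1, given carbachol (50 uM as added) plus 50mM LiCl, pH 7.4, 30 min, 37C; compounds titrated up to 46 uM; AC50 by Hill equation.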
# p53ts 32C tox – qHTS Screen for Compounds that Selectively Target Cancer Cells with p53 Mutations: Cytotoxicity of p53ts Cells at the Permissive Temperature; H1299-p53A138V at 32C, ATP luminescence viability, 24 h; Potency, µM (highest dose often 46.1 µM), for the others: top-dose activity change, negative = cytotoxicity, hits mostly cytotoxic; actives 0.93% (n = 130,000);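 note: potency is the fitted concentration of half-maximal effect; 0% = DMSO and -100% = full killing by reference compound; nearly all actives have a fitted effect of over 55% in size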
#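 H1299-p53 A138V cells (temperature-sensitive p53) exposed 24 h to up to 46 uM compound at 32C, where p53 is wild-type in conformation. Viability read as ATP luminescence and normalised to DMSO and 100 uM tamoxifen. AC50 fitted with the Hill equation.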
# FLuc inh – qHTS Assay for Inhibitors of Firefly Luciferase; Luciferin 4-monooxygenase (Photinus pyralis), P08659; purified firefly luciferase, luminescence, 8 min; Potency, µM (doses to about 57.1 µM), for inactives: at the top dose activity change, negative = inhibition, most hits filed as inhibitors; actives 2.2% (n = 72,000); note: potency is the fitted concentration of half-maximal effect; % is set by controls: 0 for no effect and ±100 for the full control effect; nearly all actives have a fitted effect of over 40% in size
#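 Compounds were tested as concentration series (qHTS) against purified P. pyralis luciferase with luciferin and 10 uM ATP in 50 mM imidazole pH 7.2, 50 mM KCl, 7 mM MgCl2, 0.01% Tween 20, 0.05% BSA. Luminescence was read after 8 min at ambient temperature.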
# IkB sig inh – IkB Signaling; ABC-DLBCL IkBa-CBG/CBR dual luciferase ratio, 4 h; response scale: scaled: untreated 0%, proteasome inhibitor 100%; Potency, µM (top dose mostly 57.1 µM), for the others: at the highest dose IkBa stabilization activation; actives 0.04% (n = 110,000); active = well fitted curve in the direction sought with a large enough effect in the signal ratio, not every such curve was filed as active; inconclusive = small, poorly fitted or top-dose-only effect, or a change in a side signal; the % refers to the signal ratio;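 note: potency is the fitted concentration of half-maximal effect; the direction sought is a rising ratio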
#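 In this assay, an IκBα–CBG68 fusion accumulates when IKK-driven degradation is blocked; native CBR normalizes for cell number. OCI-Ly3 cells were treated 4 h with compound and doxycycline, then green and red light read after Chroma-Glo addition.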
# p53ts 39C tox – qHTS Screen for Compounds that Selectively Target Cancer Cells with p53 Mutations: Cytotoxicity of p53ts Cells at the Nonpermissive Temperature. H1299-p53A138V viability at 39C, ATP luminescence, 24 h. Potency, µM (series often up to 46.1 µM), inactives show top-dose activity change, negative = cell killing, usual class: cytotoxic. actives 1.5% (n = 130,000). AID 902, 2007; note: potency is the fitted concentration of half-maximal effect; % is set by controls: 0 for no effect and ±100 for the full control effect; nearly all actives have a fitted effect of over 55% in size
# Peg3 imprint – qHTS Assay for Compounds that Induce Erasure of Genomic Imprints. mouse ES Peg3-LacZ reporter, beta-gal luminescence, 40 h. Potency, µM (series often up to 60.7 µM), without a hit: at the highest dose activity change, positive = activation, usual class: activators. actives 0.02% (n = 110,000). AID 1948, 2009; note: potency is the fitted concentration of half-maximal effect
#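 Each well holds 300 Peg3LacZ-Neo (maternal) female ES cells incubated 40 h at 37C, 5% CO2. LacZ is measured by BetaGlo luminescence, with AC50 and maximum efficacy derived from dose-response curves.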
# * hit, by the source's call; ? = inconclusive; · = no result shown; [ ] = remark or other dose. Only a selection was taken, and hits are over-represented in it overall. Unless noted, calls come from the whole dose curve; as a rule, active = well fitted curve in the direction sought with a large enough effect; inconclusive = small, poorly fitted or top-dose-only effect, or another doubt; inactive = no such curve, though single readings can be large; an effect the other way counts as inactive or inconclusive.
SMILES,IMPase cell inh,p53ts 32C tox,FLuc inh,IkB sig inh,p53ts 39C tox,Peg3 imprint
COc1ccccc1NC(=O)c1csc2c1CCCC2,5,·,·,·,·,·
Cc1ccccc1C(=O)Nc1cccc(NC(=O)c2ccc(C(C)(C)C)cc2)c1,-2,10µM*,·,17%,13µM*,-24%[10.9 µM]
CCC1=C2CC[C@H]3C(=O)NC(=O)[C@H]3[C@H]2[C@@]2(Cc3ccccc3)C(=NCc3ccccc3)OC(=O)N2C1=O,·,4%,·,·,7%,-6%
Cc1ccccc1CCNC(=O)c1ccc2c(c1)nc1n2CCC(C)C1 (stereo unspecified),·,13µM*,·,-1%,13µM*,-2%[10.9 µM]
CC1CCCN(Cc2nc3c(c(=O)n(C)c(=O)n3C)n2Cc2c(F)cccc2Cl)C1 (stereo unspecified),4,-25%,6.3µM*,7%,-10%,-33%
C[C@H]1[C@H](O)[C@@H](C)C=CC=CC=CC=CC=CC=CC=C[C@H](O[C@@H]2O[C@@H](C)[C@H](O)[C@@H](N)[C@@H]2O)C[C@@H]2O[C@](O)(C[C@@H](O)C[C@@H](O)[C@@H](O)CC[C@@H](O)C[C@@H](O)CC(=O)O[C@H]1C)C[C@H](O)[C@H]2C(=O)O,·,-5%[9.22 µM],-1%[11.4 µM],0%[11.4 µM],13%[9.22 µM],-7%[10.9 µM]
Cc1cc(C)cc(NC(=O)c2cc(S(=O)(=O)N3CCCCCC3)cn2C)c1,·,2%,·,?,-14%,-5%[10.9 µM]
CC(=O)c1ccc(S(=O)(=O)Nc2cccc(-c3ccc(N4CCCCCC4)nn3)c2)cc1,·,?,·,-4%,6.3µM*,-12%[10.9 µM]
Cc1occc1C(=O)Nc1ccccc1NC(=O)c1ccoc1C,·,10%,1%,3%,8%,1%
COc1ccc2nc3c(cc2c1)Cc1ccccc1-3,·,0.79µM*,·,·,0.79µM*,-96%
Cc1ccc(C2=CC(c3ccccc3C)n3c(nc4ccccc43)N2)cc1 (stereo unspecified),·,?,·,?,5µM*,-20%[10.9 µM]
O=C(Nc1ccc2c(c1)OCO2)OCc1ccccc1,-1,?,13µM*,7%,?,-52%
Cc1cc(C)cc(NC(=O)Cn2cc(C(=O)C3CCCCC3)c3ccccc32)c1,3,?,·,13%,10µM*,1%[10.9 µM]
Cc1ccc(-c2cc(C(=O)N3CCCC3)no2)cc1,-3,7.9µM*,4µM*,?,7.9µM*,-80%
CCC(C)NC(=O)NC1C(NC(=O)NC(C)CC)N(C)C(=O)N1C (stereo unspecified),-24,15%,·,·,-2%,·
O=C(Nc1cccnc1)Nc1ccc2c(c1)OCO2,-5,?,16µM*,-1%,?,-74%
COc1ccc(-c2cc(OC(=O)c3ccc(F)cc3)c3c(C)oc(C)c3c(=O)c2)cc1OC,·,3%,·,?,22%,6%[10.9 µM]
Cc1ccc2scc(N3CCC(C)CC3)c(=O)c2c1,·,?,·,25%,?,-2%[10.9 µM]
CCOC(=O)c1cnc(-c2ccccc2)nc1N,7,?,20µM*,?,?,-72%
O=C(Nc1ccc2nc3ccccc3nc2c1)c1ccccc1,0,?,·,·,10µM*,·
COc1ccc(N2CCN(C(=O)COc3ccc4ccccc4c3)CC2)cc1,0,11%,0%,1%,4%,-9%
N=c1n(CCN2CCCCC2)c2ccccc2n1CC(O)COc1ccc(Cl)cc1Cl (stereo unspecified),13,22µM*,·,?,3.2µM*,-15%[10.9 µM]
COc1ccc(OC)c(S(=O)(=O)Nc2ccc(C(C)=O)cc2)c1,3,·,·,·,·,·
CCOc1ccccc1NC(=O)c1sc2nc(-c3ccc(OC)cc3)ccc2c1N,-6,6.3µM*,·,-1%,4µM*,-13%[10.9 µM]
CCOc1ccc(-c2cc(C(=O)O)c3ccccc3n2)cc1,-18,·,·,·,·,·
SMILES,IMPase cell inh,p53ts 32C tox,FLuc inh,IkB sig inh,p53ts 39C tox,Peg3 imprint
Cc1c(C(=O)Nc2nc3ccccc3[nH]2)cccc1[N+](=O)[O-],7,·,·,·,-12%,·
CSc1ccccc1NC(=O)Nc1ccc(F)c(Cl)c1,2,·,·,·,·,·
O=C(c1ccco1)N1CCN(c2nc3ccc(Cl)cc3s2)CC1,·,0%,·,1%,-25%,-5%[10.9 µM]
CCc1c(C)nc2cc(-c3ccc(OC)cc3)[nH]n2c1=O,-6,?,20µM*,-1%,?,-2%
O=C(Nc1ccc2ccccc2c1)c1cnccn1,10,?,7.9µM*,14%,?,-75%
COc1ccc(-c2coc3ccc(O[C@@H]4O[C@@H](COC(C)=O)[C@@H](OC(C)=O)[C@@H](OC(C)=O)[C@H]4OC(C)=O)c(OC(C)=O)c3c2=O)cc1,·,·,1%[11.4 µM],0%[11.4 µM],·,·
COc1ccc(CNS(=O)(=O)c2cc(C(=O)Nc3cc(Cl)cc(Cl)c3)ccc2F)cc1,·,3%,·,?,?,-6%[10.9 µM]
Oc1cccc(/C=N/c2c(-c3ccco3)nc3ccccn23)c1,28,?,·,·,13µM*,·
Cc1ccc(-c2cn3c(n2)CCCC3)cc1,-1,-7%,-1%,0%,-11%,-23%
CC1CCc2c(cc(-c3ccccc3)n2-c2ccc(C(=O)NC(C)C)cc2)C1 (stereo unspecified),·,44%,·,0%,16µM*,-14%[10.9 µM]
CC(=O)Nc1cccc(-c2nc3ccccc3c(=O)o2)c1,19[1.84 µM],-17%,-6%,?,-2%,-32%
CCN1CCN(C(=O)Nc2ccc(Cc3ccc(NC(=O)N4CCN(CC)CC4)cc3)cc2)CC1,1,-27%,13µM*,2%,-10%,-3%
c1ccc(OCc2nc3ccccc3s2)cc1,-2,-15%,13µM*,?,0%,-57%
O=C(O)c1ccc2nc(-c3cc4cccc(O)c4oc3=O)[nH]c2c1,·,10µM*,·,?,?,-96%[10.9 µM]
